# In the supplement of paper PMC6897291:
# Where a name gives a salt, the structure may show the parent alone.
# Experiments:
# [1] = test system: U-2932; test: growth inhibition by drug alone (1 - RLU/untreated control) (fraction); higher = stronger inhibition; conditions: 177Lu-lilotomab satetraxetan 0 ug/ml
# In short: (§1)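 With or without 18 h pretreatment by a radiolabelled anti-CD37 antibody conjugate (~600 MBq/mg; 0.5 µg/ml RIVA, 1 µg/ml U-2932), RIVA and U-2932 cells were washed and plated at 3,000 cells/well. Pre-printed compound doses were 10/100 nM for RIVA and 10/1,000 nM for U-2932. Growth inhibition uses RealTime-Glo RLU relative to the untreated no-drug wells. The calculation is 1 − RLU/mean of 48 such wells per plate, with reads daily from day 3 after 1 h at 37°C.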
# [2] = test system: RIVA; test: as above; conditions: 177Lu-lilotomab satetraxetan 0 ug/ml
# In short: as §1
# [3] = test system: U-2932; test: growth inhibition by drug plus 177Lu-lilotomab satetraxetan (1 - RLU/untreated control) (fraction); higher = stronger inhibition; conditions: 177Lu-lilotomab satetraxetan 1 ug/ml
# In short: as §1
# [4] = test system: RIVA; test: as above; conditions: 177Lu-lilotomab satetraxetan 0.5 ug/ml
# In short: as §1
SMILES,"growth inhibition by drug alone ([1]; 10 nM, time (day): 3)","growth inhibition by drug alone ([1]; 10 nM, time (day): 4)","growth inhibition by drug alone ([1]; 10 nM, time (day): 5)","growth inhibition by drug alone ([1]; 10 nM, time (day): 6)","growth inhibition by drug alone ([1]; 1000 nM, time (day): 3)","growth inhibition by drug alone ([1]; 1000 nM, time (day): 4)","growth inhibition by drug alone ([1]; 1000 nM, time (day): 5)","growth inhibition by drug alone ([1]; 1000 nM, time (day): 6)","growth inhibition by drug alone ([2]; 10 nM, time (day): 3)","growth inhibition by drug alone ([2]; 10 nM, time (day): 4)","growth inhibition by drug alone ([2]; 10 nM, time (day): 5)","growth inhibition by drug alone ([2]; 10 nM, time (day): 6)","growth inhibition by drug alone ([2]; 100 nM, time (day): 3)","growth inhibition by drug alone ([2]; 100 nM, time (day): 4)","growth inhibition by drug alone ([2]; 100 nM, time (day): 5)","growth inhibition by drug alone ([2]; 100 nM, time (day): 6)","growth inhibition by drug plus 177Lu-lilotomab satetraxetan ([3]; 10 nM, time (day): 3)","growth inhibition by drug plus 177Lu-lilotomab satetraxetan ([3]; 10 nM, time (day): 4)","growth inhibition by drug plus 177Lu-lilotomab satetraxetan ([3]; 10 nM, time (day): 5)","growth inhibition by drug plus 177Lu-lilotomab satetraxetan ([3]; 10 nM, time (day): 6)","growth inhibition by drug plus 177Lu-lilotomab satetraxetan ([3]; 1000 nM, time (day): 3)","growth inhibition by drug plus 177Lu-lilotomab satetraxetan ([3]; 1000 nM, time (day): 4)","growth inhibition by drug plus 177Lu-lilotomab satetraxetan ([3]; 1000 nM, time (day): 5)","growth inhibition by drug plus 177Lu-lilotomab satetraxetan ([3]; 1000 nM, time (day): 6)","growth inhibition by drug plus 177Lu-lilotomab satetraxetan ([4]; 10 nM, time (day): 3)","growth inhibition by drug plus 177Lu-lilotomab satetraxetan ([4]; 10 nM, time (day): 4)","growth inhibition by drug plus 177Lu-lilotomab satetraxetan ([4]; 10 nM, time (day): 5)","growth inhibition by drug plus 177Lu-lilotomab satetraxetan ([4]; 10 nM, time (day): 6)","growth inhibition by drug plus 177Lu-lilotomab satetraxetan ([4]; 100 nM, time (day): 3)","growth inhibition by drug plus 177Lu-lilotomab satetraxetan ([4]; 100 nM, time (day): 4)","growth inhibition by drug plus 177Lu-lilotomab satetraxetan ([4]; 100 nM, time (day): 5)","growth inhibition by drug plus 177Lu-lilotomab satetraxetan ([4]; 100 nM, time (day): 6)"
Nc1cccc2c1C(=O)N(C1CCC(=O)NC1=O)C2=O (stereo not given) [Pomalidomide],0.00761,0.0144,-0.0587,-0.183,0.0958,0.25,0.271,0.309,-0.0396,-0.0278,-0.0766,-0.254,-0.0764,-0.115,-0.132,-0.196,0.0211,0.034,0.0448,0.147,0.233,0.391,0.414,0.472,0.434,0.529,0.549,0.555,0.439,0.414,0.434,0.443
N#CC[C@H](C1CCCC1)n1cc(-c2ncnc3[nH]ccc23)cn1,0.018,0.0281,-0.0548,-0.139,-0.0929,-0.0506,-0.111,-0.125,0.0229,-0.0212,-0.0792,-0.268,-0.143,-0.098,-0.128,-0.247,0.00599,0.0333,-0.193,0.112,-0.166,-0.0146,-0.0674,-0.122,0.32,0.445,0.469,0.488,0.269,0.379,0.376,0.348
CC(C)C[C@H](NC(=O)[C@H](Cc1ccccc1)NC(=O)c1cnccn1)B(O)O [Bortezomib (Velcade)],0.965,0.971,0.976,0.978,0.985,0.984,0.985,0.985,,,,,,,,,0.952,0.967,0.976,0.98,0.986,0.987,0.986,0.988,0.955,0.969,0.976,0.98,0.989,0.989,0.989,0.99
COc1cc2ncnc(Nc3cccc(Br)c3)c2cc1OC,0.0352,0.0294,-0.0462,-0.213,-0.0358,-0.00581,-0.044,-0.226,-0.0227,0.0203,-0.0662,-0.376,-0.0939,-0.0578,-0.0794,-0.167,-0.0269,-0.00153,0.00885,0.0642,-0.0997,0.0384,0.0191,0.0515,0.308,0.458,0.483,0.516,0.349,0.482,0.487,0.467
Nc1nc2[nH]cc(CCc3ccc(C(=O)N[C@@H](CCC(=O)O)C(=O)O)cc3)c2c(=O)[nH]1 [Pemetrexed],-0.0147,-0.0188,-0.0965,-0.27,0.905,0.948,0.965,0.974,-0.121,-0.198,-0.281,-0.489,-0.293,-0.377,-0.377,-0.54,-0.058,-0.0226,0.000411,0.0568,0.893,0.951,0.97,0.979,0.279,0.458,0.483,0.497,0.325,0.44,0.436,0.408
CC[C@@H]1/C=C(\C)C[C@H](C)C[C@H](OC)[C@H]2O[C@@](O)(C(=O)C(=O)N3CCCC[C@H]3C(=O)O[C@H](/C(C)=C/[C@@H]3CC[C@H](Cl)[C@H](OC)C3)[C@H](C)[C@@H](O)CC1=O)[C@H](C)C[C@@H]2OC [Pimecrolimus],0.214,0.249,0.272,0.287,0.139,0.29,0.361,0.431,0.339,0.267,0.276,0.279,0.691,0.549,0.534,0.477,0.198,0.242,0.304,0.352,0.12,0.321,0.373,0.447,0.545,0.621,0.662,0.701,0.634,0.675,0.716,0.743
Nc1ncn([C@H]2C[C@H](O)[C@@H](CO)O2)c(=O)n1 [Decitabine],0.1,0.0737,-0.0105,-0.0724,-0.215,0.144,0.37,0.544,,,,,,,,,0.0943,0.11,0.126,0.167,0.13,0.49,0.632,0.753,0.474,0.558,0.569,0.567,0.496,0.556,0.566,0.53
C[C@]1(c2nc3c(C(N)=O)cccc3[nH]2)CCCN1 [ABT-888 (Veliparib)],-0.0659,-0.0358,-0.0424,0.0616,-0.0937,-0.0475,-0.078,-0.068,,,,,,,,,-0.0353,-0.0127,0.0158,0.166,-0.0568,0.0163,0.019,0.0852,0.338,0.488,0.516,0.518,0.307,0.418,0.442,0.427
"Cc1c(C(=O)Nc2ccc(N3C[C@@H](C)O[C@@H](C)C3)nc2)cccc1-c1ccc(OC(F)(F)F)cc1 [LDE225 (NVP-LDE225, Erismodegib)]",0.0297,0.0258,-0.0417,-0.121,-0.0141,0.0478,0.023,-0.177,,,,,,,,,0.00969,0.0196,0.033,0.15,-0.0204,0.153,0.159,0.189,0.366,0.504,0.517,0.547,0.384,0.483,0.482,0.47
CN1CC[C@H](c2c(O)cc(O)c3c(=O)cc(-c4ccccc4Cl)oc23)[C@H](O)C1 [Flavopiridol hydrochloride],-0.0754,-0.0311,-0.0181,0.00401,0.957,0.967,0.974,0.979,,,,,,,,,-0.0108,0.0505,0.0958,0.189,0.965,0.972,0.978,0.983,0.521,0.567,0.566,0.567,0.615,0.69,0.704,0.72
C[C@@H](Oc1cc(-n2cnc3ccc(CN4CCN(C)CC4)cc32)sc1C(N)=O)c1ccccc1C(F)(F)F,0.444,0.458,0.438,0.516,0.94,0.961,0.973,0.981,0.364,0.265,0.248,0.223,0.944,0.961,0.967,0.969,0.423,0.489,0.536,0.644,0.926,0.959,0.975,0.982,0.759,0.799,0.824,0.853,0.943,0.964,0.974,0.981
O=C(O)Cc1cccc(OCCCN(Cc2cccc(C(F)(F)F)c2Cl)CC(c2ccccc2)c2ccccc2)c1,0.116,0.0747,-0.121,-0.11,0.111,0.127,-0.0348,-0.224,,,,,,,,,0.0517,0.0894,0.143,0.142,0.162,0.224,0.223,0.228,0.667,0.666,0.678,0.677,0.86,0.858,0.874,0.893
CNC(=O)c1ccccc1Sc1ccc2c(/C=C/c3ccccn3)n[nH]c2c1 [Axitinib],-0.00761,0.0176,0.0231,-0.0205,0.0126,0.0489,-0.0091,-0.0631,,,,,,,,,0.0328,0.0444,0.0505,0.163,-0.0364,0.0807,0.114,0.196,,,,,,,,
CC(C)C(=O)Nc1ccc([N+](=O)[O-])c(C(F)(F)F)c1 [Flutamide (Eulexin)],0.147,0.0928,0.0103,-0.0414,0.15,0.123,0.105,0.0519,0.122,0.106,0.0768,-0.0242,-0.044,0.0232,0.0258,-0.0163,0.105,0.202,0.26,0.327,0.175,0.211,0.291,0.385,0.611,0.616,0.649,0.663,0.534,0.562,0.599,0.626
CN(C)Cc1c(C(=O)NCCOc2ccc(C(=O)NO)cc2)oc2ccccc12,0.0311,0.0492,0.0509,-0.0158,0.972,0.985,0.987,0.988,-0.0928,-0.0394,-0.0793,-0.251,0.392,0.295,0.256,0.158,0.0477,0.0589,0.111,0.194,0.988,0.989,0.99,0.991,0.524,0.628,0.645,0.659,0.926,0.925,0.931,0.938
O=C(Cc1ccc(-c2ccc(OCCN3CCOCC3)cc2)cn1)NCc1ccccc1,0.144,0.134,0.0891,0.0449,0.964,0.971,0.975,0.978,,,,,,,,,0.0847,0.112,0.111,0.18,0.968,0.977,0.981,0.983,0.466,0.544,0.565,0.575,0.833,0.839,0.863,0.881
